From PubChem BioAssay
Rows were chosen to be rich in hits. Some 2.3% of all compounds tested hit in one or more screens of this group.
M1 antag = antagonists of human M1 muscarinic receptor | P11229 | CHO-K1 hM1, Fluo-8 calcium fluorescence, ACh EC80 antagonist | inhibition, % at 3 µM | 360,000 compounds, 1.3% hits;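 active means percent inhibition above its own plate's cutoff, namely the mean of that plate's compound wells plus 3 SD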;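 further: peak over basal fluorescence ratio during 140 s after agonist addition; 0% = ACh EC80 plus DMSO and 100% = DMSO alone without agonist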
Target sequence (P11229 whole entry, looked up): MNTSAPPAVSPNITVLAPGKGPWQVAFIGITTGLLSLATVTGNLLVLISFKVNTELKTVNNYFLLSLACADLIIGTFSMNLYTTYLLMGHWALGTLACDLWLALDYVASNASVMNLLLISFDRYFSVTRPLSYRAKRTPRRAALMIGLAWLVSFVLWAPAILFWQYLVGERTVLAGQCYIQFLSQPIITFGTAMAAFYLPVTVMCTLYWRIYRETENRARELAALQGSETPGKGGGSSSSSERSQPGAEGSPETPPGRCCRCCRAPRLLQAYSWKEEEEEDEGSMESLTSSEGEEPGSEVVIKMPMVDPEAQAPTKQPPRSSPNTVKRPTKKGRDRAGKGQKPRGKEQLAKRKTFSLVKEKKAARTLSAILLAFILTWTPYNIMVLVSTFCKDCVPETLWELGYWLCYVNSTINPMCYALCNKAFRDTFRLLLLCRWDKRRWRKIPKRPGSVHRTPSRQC
CHRM1 agonist = activates human CHRM1 receptor. P11229. activation, % at 3 µM. CHO-K1 hM1, Fluo-8 calcium fluorescence, agonist mode; 0% DMSO, 100% acetylcholine EC100. 360,000 compounds, 0.33% hits. AID 588814;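 active means activation above the run's mean compound activation plus 3 SD, cut at about 16% in these data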;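 further: peak over basal fluorescence ratio within a 140 s kinetic read after compound addition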
CHRM1 PAM = positive allosteric modulators of human M1 muscarinic receptor. P11229. CHO-K1 hM1, Fluo-8 calcium fluorescence, ACh EC20; 0% = ACh EC20, 100% = maximal ACh. activation, % at 3 µM. 360,000 compounds, 0.088% hits. AID 588819; in the data active means activation above about 19%, passing the limit was not always enough
CHO-K1 Ca antag = nonselective inhibitor or artifact in parental CHO-K1 cells; ATP-induced calcium, Fluo-8 fluorescence; inhibition, % at 3 µM; 360,000 compounds, 0.6% hits; AID 602250;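 active means inhibition above a per-plate cutoff, the plate's mean sample inhibition plus 3 SD, cut at about 24% in these data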;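 further: 0% = DMSO plus EC80 ATP and 100% = DMSO alone without ATP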
CHO-K1 Ca ag = counter-screen for M1 agonists: effect in parental CHO-K1 cells. Fluo-8 calcium fluorescence; scaled to maximal ATP response, vehicle zero. activation, % at 3 µM. 360,000 compounds, 0.48% hits. AID 602248; in the data active means activation above about 15%;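 further: untransfected CHO-K1 host cells lacking M1 receptor as counterscreen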
M1 PAM parental = nonselective activator or artifact in parental CHO-K1 calcium assay; 360,000 compounds, 0.02% hits; activation, % at 3 µM; ATP EC20, Fluo-8 calcium fluorescence; 0% at ATP EC20, 100% at ATP max;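 active means activation above the run cutoff, the mean activation of all test compounds plus 3 SD, cut at about 40% in these data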;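 further: peak over basal fluorescence ratio in a 140 s read after ATP addition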
* hit, by the source's call; . = not tested or not shown.

SMILES	M1 antag	CHRM1 agonist	CHRM1 PAM	CHO-K1 Ca antag	CHO-K1 Ca ag	M1 PAM parental
O=C(O)c1cccc(-n2sc3ccccc3c2=O)c1	-1.8	-2.6	10.0	-11.2	1.4	23.4
O=S(=O)(c1ccc(Cl)cc1)c1snnc1-c1ccccc1	37.4*	-5.6	-21.6	-6.4	0.7	22.4
O=C(C[n+]1cc[nH]c1)c1ccc(Cl)cc1	-21.9	-5.0	12.5	5.5	0.5	-1.8
O=C(Nc1ccccn1)C1CCN(C(=O)c2ccc(Cl)cc2)CC1	-16.3	1.2	4.4	-12.6	0.9	8.5
O=C(COC(=O)COc1cccc(C(F)(F)F)c1)Nc1ccc(N2CCOCC2)cc1	-4.4	-1.4	11.1	-5.4	0.9	2.8
Cc1ccccc1N1CCN(C2CCCN(C(=O)CCC(F)(F)F)C2)CC1 (stereo not given)	-8.9	-8.7	0.0	-8.8	0.1	14.7
CNC(=O)COC(=O)c1ccccc1Nc1ccccc1	4.0	4.7	3.9	-16.3	0.4	9.0
COc1ccc(CN2CCNC(=O)C2CC(=O)NCc2cn3ccc(C)cc3n2)c(OC)c1 (stereo not given)	-6.2	-11.1	9.5	3.4	0.5	8.0
Cc1cc(C)n2c(NCc3ccccc3)c(-c3cc4ccccc4o3)nc2n1	.	.	.	-2.0	0.5	11.3
CC(C)c1ccc(C(=O)N2CCCCC2c2cc(C(=O)NCc3cccnc3)no2)cc1 (stereo not given)	-10.9	-4.1	7.0	-12.3	1.1	10.3
CCCCCCN1C[C@H](n2cc(-c3ccc(F)cc3)nn2)[C@@H](O)C[C@@H]1c1ccc(C)cc1	19.5*	3.0	-10.1	-8.7	0.7	13.5
O=C(NP(=O)(N1CCCC1)N1CCCC1)C1=C(N2CCOCC2)/C(=C/c2cccc([N+](=O)[O-])c2)CC1	-3.5	-5.9	2.9	6.8	17.2*	8.1
O=C(O)c1ccc(Cl)c(S(=O)(=O)Nc2ccc(S(=O)(=O)N3CCCC3)cc2)c1	-11.4	-4.5	7.3	-8.7	0.2	20.5
COC(=O)c1ccc(CN2CCCC(C(=O)Nc3cccc(-n4cccn4)c3)C2)cc1 (stereo not given)	41.2*	37.6*	-11.7	-10.7	3.4	2.3
CCN(CC)c1nc(C=Cc2ccc(N(C)C)cc2)c2nccnc2n1	46.2*	33.4*	-14.8	44.5*	44.6*	-3.0
O=C1CCC/C(=N/NC(=O)c2ccc(CN3c4cccc5cccc(c45)S3(=O)=O)cc2)C1	-7.2	18.8*	5.0	3.0	0.7	6.6
CN(C)c1ccc(C=Cc2nccc3ccccc23)cc1	40.6*	27.1*	-36.3	25.4*	19.9*	-2.6
COc1ccc(C(=O)C[n+]2ccc3c(c2)nc(-c2ccccc2)n3C)cc1	56.8*	-12.4	-22.0	-2.3	-0.4	-5.0
COc1cc(/C=C2\C(=O)N(c3cccc(C(=O)O)c3)N=C2C)ccc1OCc1ccccc1	-7.8	-3.2	2.9	-1.1	0.0	-10.4
N=c1ccn(Cc2cccc(F)c2)cc1	41.7*	-8.8	-21.3	-8.1	0.5	11.1
CCc1nc2ccccc2c(C(=O)Nc2ccc(F)cc2)c1C	-2.4	-5.7	1.8	-8.8	0.5	2.1
Cc1ccc2oc(=O)c3cc(C(=O)NCCCN4CCN(C)CC4)sc3c2c1	-3.9	-3.8	6.0	53.9*	0.7	9.8
Cc1cc2c(NCCc3ccccc3)ncnc2s1	24.4	3.7	-5.4	23.7*	12.5	-15.8
CCNc1nc(NC(C)C)nc(NS(=O)(=O)c2ccc(N)cc2)n1	3.0	-2.2	7.5	27.0*	-0.2	-4.6
O=C(Nc1ccc(S(=O)(=O)Nc2nccs2)cc1)c1ccc(N2C(=O)c3ccccc3C2=O)cc1	-2.3	-6.7	4.8	0.6	0.9	16.6
SMILES	M1 antag	CHRM1 agonist	CHRM1 PAM	CHO-K1 Ca antag	CHO-K1 Ca ag	M1 PAM parental
O=C(c1ccc(COc2ccc3ccccc3c2)o1)N1N=C(C(F)F)CC1(O)C(F)F (stereo not given)	55.6*	-5.0	-21.4	20.8	6.0	-10.8
CCCN1C2CCCC1CC(NC(=O)c1ccccc1OCC)C2 (stereo not given)	20.4	-4.8	-9.1	-6.8	-0.1	17.7
O=C(NNC(=O)C1[C@H]2CCCC[C@@H]12)Nc1cccc2ccccc12 (stereo not given in full)	-12.9	1.1	5.3	-11.1	2.1	1.4
CCN(CC)CCNC(=O)c1ccc(NC(=O)c2cccc(S(=O)(=O)N(C)C3CCCCC3)c2)cc1	99.8*	-8.5	-29.7	-15.2	0.3	10.5
CCOC(=O)c1c(C)nc2sc(C(=O)Nc3ccc(OC)cc3)c(N)c2c1-c1ccc(OC)cc1	12.9	-1.9	-3.7	13.7	0.1	-6.4
CCOc1ccc(/C=C/C(=O)c2ccccc2)cc1	-7.7	-3.6	7.8	-22.4	-0.1	7.0
O=C(CN1CCSC1=NCc1ccccc1)c1ccccc1	11.6	-11.7	-9.6	-8.7	0.3	23.9
CN(CC(=O)Nc1ccc(S(=O)(=O)N2CCCC2)cc1)CC(=O)Nc1cccc(F)c1	6.5	-6.8	-1.4	2.4	18.1*	6.5
CC(OC(=O)CNC(=O)c1ccc2ccccc2c1)C(=O)NC1CCCCC1C (stereo not given)	-9.3	1.3	4.5	7.5	17.6*	16.1
CCOC(=O)C1=C(COC(=O)Cc2ccccc2)NC(=O)NC1C (stereo not given)	-13.7	-0.7	10.2	0.3	2.6	9.7
CCOc1ccc(NS(=O)(=O)c2ccc(C(=O)N3CCCC(C)C3)cc2)cc1 (stereo not given)	28.1*	38.7*	-14.1	7.6	31.5*	-5.2
O=C(O)c1ccc(NC(=S)NC(=O)c2cccc(COc3ccccc3)c2)cc1	3.7	-3.6	4.8	-10.9	0.5	19.2
O=C(CC[C@H]1O[C@@H](n2cnc3c(NC(=O)c4ccccc4)ncnc32)[C@H](O)[C@@H]1O)NCCc1cc2ccccc2[nH]1	12.3	6.2	2.5	27.2*	0.2	-6.7
O=C(Nc1ccccc1)c1cc(C2CCCN(C(=O)c3cccs3)C2)on1 (stereo not given)	-8.3	-7.7	1.2	24.4*	0.2	-9.3
CN(NC(=O)C(=O)NCc1ccco1)C(=O)Nc1ccc(Cl)cc1	14.2	7.6	-7.1	26.5*	9.7	-5.2
CCC(C(=O)Nc1ccc(C)cc1)c1ccccc1 (stereo not given)	7.5	-3.2	-2.3	-8.0	0.8	8.2
Cc1oc(-c2ccccc2F)nc1CS(=O)(=O)CC(=O)NC1CCCC(C)C1C (stereo not given)	-13.1	-1.0	9.5	-5.9	1.4	20.1
